Assay outcomes deposited in PubChem BioAssay by several laboratories.
Hsp70 act – Hsp70 transcriptional activation, primary screen. HeLa Hsp70 promoter luciferase reporter, luminescence; scaled: vehicle 0, proteasome-inhibitor control 100%. activation, % at 10 µM. actives 0.04% (n = 200,000). AID 1203;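 active means activation above the mean across all tested compounds plus 3 SD, cutoff set per campaign, cut at about 5.5% in these data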;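 further: 100% = MG132 at 30 µM as the positive control and 0% = DMSO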
Wee1 stabilizer – blocks degradation of human Wee1 kinase; reporter increase, % at 5 µM; actives 1.2% (n = 220,000); P30291; HeLa Luc-Wee1K328M stability, luciferase luminescence; 100% = proteasome inhibitor MG132 effect;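 active means activation above the mean of all tested compounds plus 3 SD, set per screening run, cut at about 8.8% in these data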;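 further: cells exposed to compound for 20 h before luminescence read; 0% = DMSO alone and 100% = MG132 at 30 µM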
Target sequence (P30291 whole entry K328M): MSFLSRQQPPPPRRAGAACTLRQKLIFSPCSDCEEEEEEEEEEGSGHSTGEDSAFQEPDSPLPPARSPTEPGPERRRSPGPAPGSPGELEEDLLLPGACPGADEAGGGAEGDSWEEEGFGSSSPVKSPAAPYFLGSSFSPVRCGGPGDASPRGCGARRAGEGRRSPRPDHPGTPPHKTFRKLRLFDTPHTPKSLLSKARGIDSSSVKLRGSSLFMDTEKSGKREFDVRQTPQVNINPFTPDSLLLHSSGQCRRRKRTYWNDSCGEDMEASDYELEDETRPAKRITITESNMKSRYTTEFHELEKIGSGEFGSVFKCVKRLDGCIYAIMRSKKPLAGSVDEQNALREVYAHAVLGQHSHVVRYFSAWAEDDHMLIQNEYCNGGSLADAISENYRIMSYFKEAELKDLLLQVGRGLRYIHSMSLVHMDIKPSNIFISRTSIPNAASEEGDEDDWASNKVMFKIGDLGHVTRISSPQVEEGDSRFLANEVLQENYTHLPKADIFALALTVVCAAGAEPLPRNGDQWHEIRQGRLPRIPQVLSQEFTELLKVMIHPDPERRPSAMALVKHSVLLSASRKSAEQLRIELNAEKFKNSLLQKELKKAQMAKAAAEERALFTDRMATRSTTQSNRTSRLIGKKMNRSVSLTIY
STAT1 activator – STAT1 signaling activation; NIH 3T3 STAT1-luciferase reporter, IFN-gamma, luminescence; 100% = IFN-gamma alone, no compound; activation (% of control), % at 5.5 µM; actives 2.6% (n = 200,000);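 active means activation above the screen-wide mean activation plus 3 SD, cut at about 130% in these data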;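 further: raw ratio to IFN-gamma control signal so 100% means no change and 0% no light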
APP 5UTR inh – APP translation inhibition. SH-SY5Y APP 5'UTR-luciferase reporter, luminescence. inhibition, % at 2 µM. actives 0.82% (n = 190,000). AID 1285;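 active means inhibition above a set limit, derived from the sample mean plus 3 SD, cut at about 45% in these data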
APP 5'UTR act – APP 5'UTR luciferase reporter activation | actives 1% (n = 190,000) | AID 1276 | SH-SY5Y APP 5'UTR luciferase reporter, luminescence; zero percent = DMSO vehicle wells | activation, % at 2 µM;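 active means activation above a set limit, based on mean plus 3 SD of controls, cut at about 140% in these data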
NF-kB neuron act – compounds increasing NF-kB expression in human neuronal cells; AID 1239; actives 1.6% (n = 190,000); NF-kB reporter expression; stronger effect = higher value; fold change at 12.5 µM; in the data active means fold change above about 3.3
* marks the source's active call; other numbers are inactive results; . = no result given. Sampled rows, rich in hits. Any-hit rate of the full collection: about 4.8%.

SMILES | Hsp70 act | Wee1 stabilizer | STAT1 activator | APP 5UTR inh | APP 5'UTR act | NF-kB neuron act
CCOC(=O)c1c(/N=C/C2C(=O)CCCC2=O)sc(C)c1C | 0 | -2 | 108 | 0 | -1 | 1.1
Cc1sc(NC(=O)c2cccnc2)nc1-c1ccccc1 | 0 | -1 | 101 | 0 | 0 | 1.2
COc1ccccc1-c1nc2ccccc2nc1-c1ccccc1OC | 0 | 9 | 93 | . | . | 0.95
CC12CN3CCN(CC(C3)/C1=N/N=C/c1cccc([N+](=O)[O-])c1)C2 | . | 2 | . | . | . | .
CCOC(=O)c1nnn(-c2nonc2N)c1C | 0 | 3 | 101 | -4 | 4 | 1
CSc1ccc(S(=O)(=O)Nc2ccc3c(c2)OCCO3)cc1 | 0 | -2 | 83 | -18 | 18 | 0.97
CN(C)CCCN(C(=O)c1ccc(S(=O)(=O)N(C)C)cc1)c1nc2cc3c(cc2s1)OCO3 | 0 | 7 | 97 | 10 | -9 | 1.1
COc1cc(/C=N/Nc2nc3ccccc3[nH]2)ccc1O | 0 | 0 | 114 | -17 | 17 | 2.2
COc1ccccc1N1C(=O)S/C(=C\c2cc(C)n(C)c2C)C1=O | 0 | 0 | 137* | -44 | 44 | 1.7
O=C(COC(=O)Cc1ccc(Br)cc1)NC12CC3CC(CC(C3)C1)C2 | -1 | 7 | 103 | -2 | 2 | 0.89
COc1ccccc1N(C)S(=O)(=O)c1ccc(C(=O)OCC(=O)Nc2ccccc2F)cc1 | 0 | 11* | 96 | 17 | -17 | 1
C=CCNc1ncnc2c1[nH]c1ccc(C)cc12 | 0 | 3 | 139* | -179 | 179* | 4.5*
COc1ccc(N2CCN(C(=O)c3ccc4nc(N5CCCCC5)sc4c3)CC2)cc1 | 0 | 1 | 107 | -1 | 1 | 1.6
Cc1cc(N)n2nc(-c3ccccc3)cc2n1 | 0 | -1 | 146* | -118 | 118 | 5.4*
OCCNc1nc(Nc2ccc(O)cc2)nc2ccccc12 | . | -1 | . | . | . | .
CN1CCN(c2cnn(-c3ccccc3)c(=O)c2Br)CC1 | 0 | -3 | 110 | -16 | 15 | 1
CCc1nnc(NC(=O)c2ccc(OC)cc2OC)s1 | 0 | 0 | 143* | -111 | 111 | 2.2
Cc1cccc(-n2ncc3c(N(CCO)CCO)ncnc32)c1 | 0 | 6 | 130* | -73 | 73 | 1.8
O=C(CNC(=O)c1ccccc1C(=O)O)c1ccccc1 | 0 | 0 | 130* | -69 | 69 | 1.7
O=c1c(-c2ccc(F)cc2)coc2cc(O)ccc12 | 1 | 5 | 146* | -111 | 111 | 2.7
CC(C)(O)C(=O)N=Nc1c(O)[nH]c2ccccc12 | 0 | 1 | 115 | -46 | 46 | 1.5
O=C(COc1ccccc1-c1ccccc1)N/N=C/c1cccc2ccccc12 | 0 | 5 | 108 | 95* | -95 | 4.1*
COc1cccc(C(=O)/C=C/c2ccc(OCC#N)c(OC)c2)c1 | 0 | 1 | 102 | 14 | -14 | 1.4
COc1ccccc1OCc1ccc(C(=O)N(C)C)o1 | 0 | -2 | 107 | -5 | 5 | 2
O=C(N/N=C/c1ccco1)c1cc(-c2cccc(Br)c2)nc2ccccc12 | 0 | 2 | 98 | 2 | -2 | 1.8
SMILES | Hsp70 act | Wee1 stabilizer | STAT1 activator | APP 5UTR inh | APP 5'UTR act | NF-kB neuron act
COc1ccc(-c2cc(=O)c3cc(OC)ccc3o2)cc1 | 0 | 4 | 122 | -155 | 155* | 5.3*
S=C(Nc1ccc(Oc2ccccc2)cc1)N1CCN(c2ccccn2)CC1 | 0 | 0 | 100 | 15 | -15 | 0.95
CCCCn1c(CNC(=O)CCC)nc2ccccc21 | 0 | 1 | 95 | -5 | 5 | 1
CC(=O)Nc1ccc(C(=O)OCC(=O)c2cccc([N+](=O)[O-])c2)cc1 | 0 | -1 | 88 | -4 | 4 | 1.1
O=C(/C=C/c1cccs1)Nc1nccs1 | 0 | 0 | 134* | -122 | 122 | 2.1
COc1cc(C(=O)Nc2ccc(N(C)C)cc2)c([N+](=O)[O-])cc1OC | 0 | -2 | 146* | -53 | 53 | .
Cc1ccc(NC(=O)c2ccccc2O)cc1 | 0 | 5 | 105 | -131 | 131 | 6*
C=CC[n+]1c(-c2ccc(C)cc2)csc1Nc1ccc(NC(C)=O)cc1 | 0 | -1 | 69 | 50* | -50 | 0.56
CN(C)c1nn(C(=O)Nc2ccc(Cl)cc2Cl)cc1-c1ccccc1 | 0 | 0 | 100 | -12 | 12 | 0.89
CCOC(=O)c1c(C)[nH]c(C(=O)COC(=O)CNC(=O)c2ccccc2Cl)c1C | 0 | -1 | 132* | -37 | 37 | 2.5
Cc1ccc(C(=O)Nc2ccc3c(c2)CCC3)o1 | 0 | 3 | 137* | -120 | 119 | 7.8*
S=c1[nH]nc(-c2ccccc2)n1/N=C/c1ccc(-c2ccccc2Cl)o1 | 0 | -2 | 99 | 5 | -5 | 4.5*
COc1ccc(C(=O)Nc2nnc(-c3cccs3)s2)cc1 | 2 | 0 | 122 | -47 | 47 | 3.3*
CN(C)C(CNC(=S)Nc1ccc(F)cc1)c1cccnc1 (centres undefined) | 0 | 10* | 97 | -6 | 6 | 1.2
O=C(CSCc1ccco1)c1cccs1 | 0 | -1 | 124 | -117 | 170* | 1.9
Cc1ccc(-c2cc(=O)c3ccccc3[nH]2)cc1 | 0 | -1 | 102 | -14 | 14 | 1.7
O=[N+]([O-])/C(C=Nc1ccccc1O)=C\Nc1ccccc1O | . | -3 | . | . | . | .
Cc1[nH]n(-c2ccccc2)c(=O)c1C=Nc1cccc2cccnc12 | 0 | 2 | 111 | 70* | -70 | 1.3
O=C(NCCSCc1ccco1)Nc1ccccc1 | 0 | -4 | 108 | -28 | 28 | 1.4
COc1ccc(C2=NN(S(C)(=O)=O)C(c3cccs3)C2)cc1 (centres undefined) | 1 | -2 | 143* | -110 | 110 | 3.9*
Oc1ccccc1-c1cc(-c2ccccc2)no1 | 0 | -2 | 108 | -255 | 255* | 12*
O=C(Nc1cnc2ccccc2c1)N1CCCCC1 | 0 | 7 | 135* | -86 | 86 | 2.2
O=c1cc(-c2ccccc2F)oc2ccccc12 | 0 | 0 | 135* | -64 | 64 | 2.3
O=S1(=O)C=C(Sc2nc3ccccc3s2)c2ccccc21 | 3 | 3 | 95 | 96* | -96 | 0.14
Oc1ccc2ccccc2c1/C=N/Nc1ccccc1 | 0 | 0 | 93 | -16 | 16 | 1.4
CC1(C)CC(=O)C=C(NCc2cccnc2)C1 | 0 | 9.3* | 106 | -14 | 14 | 1
